Test results from PubChem BioAssay (NCATS).
“And” between values parts separate entries of the source, which are not always exact repeats. Identical values can stand only once. A number with no mark means an inactive call. Inconclusive results are not listed. A call without a number means that no potency is given here. The source made the active and inactive calls. Unless noted, the call rests on the fitted dose curve; in most records, active means well fitted inhibition curve with a large enough effect; inconclusive means small, poorly fitted or top-dose-only effect; inactive means flat fitted curve, though single readings scatter.

Legend:
astro = control astrocytes; assay: Drug repurposing screens with cells derived from glioblastoma tumor samples (AID 1345199); conditions: viability, ATP luminescence, 48 h; series mostly up to 45.9 µM; further: nearly all actives have a fitted effect of over 40% in size; further: potency means the concentration at half of the fitted maximal effect
How it was run: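 Primary testing used CD133+ neurospheres from four GBM patients, seven concentrations, 48 h exposure and ATP-based viability; confirmation added three slower-growing patient lines.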

[1] = molecular target: Nuclear receptor subfamily 1 group I member 2 (Rattus norvegicus) (UniProt Q9R1A7); assay: qHTS assay for small molecule activators of the rat pregnane X receptor (rPXR) signaling pathway (AID 651751; call rule not given here); conditions: rPXR reporter cells, luciferase (One-Glo), 24 h
Nuclear receptor subfamily 1 group I member 2 (Rattus norvegicus), sequence (Q9R1A7 whole entry, looked up): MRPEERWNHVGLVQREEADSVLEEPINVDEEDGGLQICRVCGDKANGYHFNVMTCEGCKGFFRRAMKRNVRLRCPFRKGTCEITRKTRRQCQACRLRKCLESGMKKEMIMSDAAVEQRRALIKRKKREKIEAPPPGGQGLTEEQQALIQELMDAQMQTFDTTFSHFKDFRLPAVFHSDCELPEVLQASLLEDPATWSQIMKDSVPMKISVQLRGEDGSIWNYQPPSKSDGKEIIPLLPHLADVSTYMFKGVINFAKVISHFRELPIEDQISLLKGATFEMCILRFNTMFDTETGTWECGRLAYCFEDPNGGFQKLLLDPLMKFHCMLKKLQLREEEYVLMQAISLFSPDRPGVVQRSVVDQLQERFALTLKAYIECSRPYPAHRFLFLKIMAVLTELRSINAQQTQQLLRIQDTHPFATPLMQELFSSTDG

[2] = qHTS assay for small molecule activators of the human pregnane X receptor (PXR) signaling pathway (AID 720659; call rule not given here)

With `CCCCc1cc2ccccc2c(OCCN(C)C)n1` the Potency (astro) was “inactive”.

With `CC(C)(C)NC[C@H](O)COc1nsnc1N1CCOCC1` the Potency (astro) was “inactive”.

For `CC(=O)Oc1ccc(C)cc1`, the Potency (astro) was “inactive”.

With `O=C(O)C1(C(=O)O)CCC1.[NH2-].[NH2-].[Pt+2]` the Potency (astro) was “inactive”.

For `Oc1ccccc1C=NCc1ccccc1`, the Potency (astro) was “inactive”.

In the case of `CN1CCN(c2cc3c(cc2F)c(=O)c(C(=O)O)cn3-c2ccc(F)cc2)CC1`, the Potency (astro) is reported as “inactive”.

With `CCOC(=O)[C@H](CCc1ccccc1)N[C@@H](C)C(=O)N1[C@H](C(=O)O)C[C@@H]2CCC[C@@H]21` the Potency (astro) was “inactive”.

In the case of `C[C@H]1[C@H]2CC[C@H]3[C@@H]4CC=C5C[C@@H](N(C)C)CC[C@]5(C)[C@H]4CC[C@]23CN1C`, the Potency (astro) is reported as “inactive”.

In the case of `OCc1ccccn1`, the Potency (astro) is reported as “inactive”.

For `CCN(CC)CCNC(=O)COc1ccc(OC)cc1`, the Potency (astro) was “inactive”.

In the case of `Cc1ccc(S(=O)(=O)NC(=O)NC2CCCC2)cc1`, the Potency (astro) is reported as “inactive”.

For `COc1ccc(CCN(C)CCCN2CCc3cc(OC)c(OC)cc3CC2=O)cc1OC`, the Potency (astro) was “inactive”.

In the case of `CC1CCc2c(N3CCC(O)CC3)c(F)cc3c(=O)c(C(=O)O)cn1c23` (centres undefined), the Potency (astro) is reported as “inactive”.

In the case of `Cc1cc(-c2ccccc2)nnc1NCCN1CCOCC1`, the Potency (astro) is reported as “inactive”.

For `Cc1cccc(C)c1NC(=O)CN1CCCCCC1`, the Potency (astro) was “inactive”.

In the case of `CC(=C(CCOC(=O)C(C)C)SSC(CCOC(=O)C(C)C)=C(C)N(C=O)Cc1cnc(C)nc1N)N(C=O)Cc1cnc(C)nc1N`, the Potency (astro) is reported as “inactive”.

For `CC(C)Cc1ccc(CC(=O)O)cc1`, the Potency (astro) was “inactive”.

With `Cc1ncc(CO)c(C=O)c1O` the Potency (astro) was “inactive”.

In the case of `COc1ccc(C(Cl)=C(c2ccc(OC)cc2)c2ccc(OC)cc2)cc1`, the Potency (astro) is reported as “inactive”.

For `CCCCCCCCNC(C)C(O)c1ccc(SC(C)C)cc1` (centres undefined), the Potency (astro) was 22.4 µM (active).

With `CC(=O)OCC(=O)[C@H]1CC[C@H]2[C@@H]3CCC4=CC(=O)CC[C@]4(C)[C@H]3CC[C@]12C` the Potency (astro) was “inactive”.

With `CN(C)CCOC(c1ccc(Cl)cc1)c1ccccn1` (centres undefined) the Potency (astro) was “inactive”.

For `O=C1[C@H](CC[C@H](O)c2ccc(F)cc2)[C@@H](c2ccc(O)cc2)N1c1ccc(F)cc1`, the Potency (astro) was “inactive”.

In the case of `CC(C)CCCC(C)N` (centres undefined), the Potency (astro) is reported as “inactive”.

For `CN(Cc1ccc(C(C)(C)C)cc1)Cc1cccc2ccccc12`, the Potency (astro) was “inactive”.

In the case of `CCC1NC(=O)c2cc(S(N)(=O)=O)c(Cl)cc2N1` (centres undefined), the Potency (astro) is reported as “inactive”.

With `Cc1c[nH]c2ccccc12` the Potency (astro) was “inactive”.

In the case of `CCCCCN=C(N)N/N=C/c1c[nH]c2ccc(OC)cc12`, the Potency (astro) is reported as “inactive”.

With `CN(C)CCC[C@@]1(c2ccc(F)cc2)OCc2cc(C#N)ccc21` the Potency (astro) was “inactive”.

With `CC(C)(C)NC[C@H](O)COc1cccc2c1CCCC2=O` the Potency (astro) was “inactive”.

For `CCCCN1C[C@H](O)[C@@H](O)[C@H](O)[C@H]1CO`, the Potency (astro) was “inactive”.

With `FC1(F)C(F)(F)C(F)(F)C2(F)C(F)(F)C(F)(F)C(F)(F)C(F)(F)C2(F)C1(F)F` (centres undefined) the Potency (astro) was “inactive”.

With `CCC(C(=O)OCCOCCN(CC)CC)c1ccccc1` (centres undefined) the Potency (astro) was “inactive”.

With `CCN1CCN(C(=O)N[C@@H](C(=O)N[C@@H]2C(=O)N3C(C(=O)O)=C(CSc4nnnn4C)CS[C@H]23)c2ccc(O)cc2)C(=O)C1=O` the Potency (astro) was “inactive”.

With `CCOc1cc(OCC)c(C(=O)CCC(=O)O)cc1OCC` the Potency (astro) was “inactive”.

For `O=C1c2cccc3c2[C@H](CCC3)CN1[C@@H]1CN2CCC1CC2`, the Potency (astro) was “inactive”.

With `CC(C)[N+](C)(C)CC(O)COc1cccc2ccccc12` (centres undefined) the Potency (astro) was “inactive”.

With `O=C(N/N=C/c1ccc([N+](=O)[O-])o1)c1ccc(O)cc1` the Potency (astro) was “inactive”.

For `CCN1/C(=C/C=C/c2sc3ccccc3[n+]2CC)Sc2ccccc21`, the Potency (astro) was 11.2 µM (active).

In the case of `Oc1ccc(Cl)cc1Cc1cc(Cl)ccc1O`, the Potency (astro) is reported as 11.2 µM (active), the max response [1] is reported as -15% and -0.451% and the outcome [2] is reported as “inactive”.

In the case of `CCCCCCCC/C=C\CCCCCCCCN`, the Potency (astro) is reported as “inactive”, the max response [1] is reported as 3.35% and the outcome [2] is reported as “inactive”.

For `CC1(COc2ccc(CC3SC(=O)NC3=O)cc2)CCCCC1` (centres undefined), the max response [1] was 13.5%.

For `OCCOCCN1CCN(C2=Nc3ccccc3Sc3ccccc32)CC1`, the Potency (astro) was “inactive”.

For `Nc1ccc(C(=O)NCC(=O)O)cc1`, the Potency (astro) was “inactive”.

With `NC(=O)c1ccccc1O` the max response [1] was -4.39% and the outcome [2] was “inactive”.

In the case of `CCCCC(CC)COC(=O)c1ccc(N(C)C)cc1` (centres undefined), the Potency (astro) is reported as “inactive” and the max response [1] is reported as 5.66% and 6.49%.

For `C/C=C/c1ccc(O)c(OC)c1`, the Potency (astro) was “inactive”, the max response [1] was 1.38% and 1.79% and the outcome [2] was “inactive”.

In the case of `CC(=O)Nc1ccc(CC(=O)O)cc1`, the Potency (astro) is reported as “inactive”.

In the case of `CCCN(CCC)S(=O)(=O)c1ccc(C(=O)O)cc1`, the Potency (astro) is reported as “inactive”, the max response [1] is reported as 7.36% and 2.17% and the outcome [2] is reported as “inactive”.
